Source: PubChem BioAssay (EPA / NIEHS)
Calls of active or inactive are those of the source. How the source made its calls: active means hit-call score of the fitted dose curve at least 0.9, where 1 is the maximum; inactive means score below 0.9.

Assays:
Details in all cases: mRNA level, 48 h; actives raise or lower the signal
[1] = read-out: flavin-containing dimethylaniline monooxygenases 3 (FMO3), FMO3 (gene 2328); assay: LTEA_HepaRG_FMO3: Life Technologies and Expression Analysis (LTEA) Assay for flavin-containing dimethylaniline monooxygenases 3 (FMO3) using HepaRG (AID 2283453);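 on AC50: differentiated human HepaRG liver cells in serum-free induction medium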
Summary of the method: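 FMO3 transcript quantified by TaqMan qRT-PCR against three housekeeping genes after 48 h chemical exposure of HepaRG cells. Eight-point half-log series, top 100 uM, 0.5% DMSO vehicle; phenobarbital 1mM induction control; up- or down-regulation fitted.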

[2] = read-out: Cytochrome P450 (CYP1A1), CYP1A1 (gene 1543); assay: LTEA_HepaRG_CYP1A1: Life Technologies and Expression Analysis (LTEA) Assay for Cytochrome P450 (CYP1A1) using HepaRG (AID 2283454)
Summary of the method: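 Using HepaRG cultures with 0.5% DMSO as vehicle, eight-concentration exposures (max 100 uM) lasted 48 h. Transcript levels were measured by TaqMan qRT-PCR and normalized to ACTB, GAPDH and POLR2A.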

[3] = read-out: CFLAR gene, CFLAR (gene 8837); assay: LTEA_HepaRG_CFLAR: Life Technologies and Expression Analysis (LTEA) Assay for CFLAR gene using HepaRG (AID 2283455)
Summary of the method: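 qRT-PCR read-out (Fluidigm/TaqMan) of CFLAR mRNA, normalized to three housekeeping genes, in differentiated human HepaRG cells after 48 h chemical exposure; 8-point half-log series from 100 uM in 0.5% DMSO; bidirectional curve fitting versus DMSO.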

[4] = read-out: Forkhead box O1 (FOXO1), FOXO1 (gene 2308); assay: LTEA_HepaRG_FOXO1: Life Technologies and Expression Analysis (LTEA) Assay for Forkhead box O1 (FOXO1) using HepaRG (AID 2283456)
Summary of the method: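 HepaRG, 48 h exposure, 8-pt half-log series from 100 uM in 0.5% DMSO, duplicates; Fluidigm qRT-PCR mRNA, housekeeping-normalised; bidirectional fit vs DMSO baseline.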

[5] = read-out: growth arrest and DNA damage 45 (GADD45A), GADD45A (gene 1647); assay: LTEA_HepaRG_GADD45A: Life Technologies and Expression Analysis (LTEA) Assay for growth arrest and DNA damage 45 (GADD45A) using HepaRG (AID 2283458)
Summary of the method: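 GADD45A expression was measured by TaqMan qRT-PCR against three housekeeping genes (ACTB, GAPDH, POLR2A) after 48 h treatment of HepaRG cells. Eight-point half-log series up to 100 uM in 0.5% DMSO, run in duplicate.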

[6] = read-out: Forkhead box O3 (FOXO3), FOXO3 (gene 2309); assay: LTEA_HepaRG_FOXO3: Life Technologies and Expression Analysis (LTEA) Assay for Forkhead box O3 (FOXO3) using HepaRG (AID 2283459)
Summary of the method: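 qRT-PCR readout of FOXO3 transcript, normalized to three housekeeping genes (ACTB, GAPDH, POLR2A); gain or loss fitted against 0.5% DMSO vehicle. HepaRG cells, 48 h chemical exposure, 8-point half-log series, top 100 uM.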

[7] = read-out: ABC Transporter (ABCB1), ABCB1 (gene 5243); assay: LTEA_HepaRG_ABCB1: Life Technologies and Expression Analysis (LTEA) Assay for ABC Transporter (ABCB1) using HepaRG (AID 2283460)
Summary of the method: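 HepaRG, 48 h exposure, 8-pt half-log series from 100 uM, 0.5% DMSO vehicle, duplicates. Readout: ABCB1 transcript by Fluidigm TaqMan qRT-PCR, housekeeping-normalized; bidirectional curve fit vs DMSO baseline.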

[8] = read-out: growth arrest and DNA damage 45 (GADD45B), GADD45B (gene 4616); assay: LTEA_HepaRG_GADD45B: Life Technologies and Expression Analysis (LTEA) Assay for growth arrest and DNA damage 45 (GADD45B) using HepaRG (AID 2283461)
Summary of the method: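 Human HepaRG monolayers receive chemicals for 48 h at eight half-log concentrations, highest 100 uM, in 0.5% DMSO. Expression is measured by TaqMan qRT-PCR and normalized to ACTB, GAPDH and POLR2A.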

[9] = read-out: ABC Transporter (ABCC3), ABCC3 (gene 8714); assay: LTEA_HepaRG_ABCC3: Life Technologies and Expression Analysis (LTEA) Assay for ABC Transporter (ABCC3) using HepaRG (AID 2283462)
Summary of the method: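 Transcriptional change of ABCC3 in HepaRG after 48 h treatment, determined by qRT-PCR normalized to endogenous controls. Concentrations spanned eight half-log steps to 100 uM in 0.5% DMSO.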

[10] = read-out: ABC Transporter (ABCB11), ABCB11 (gene 8647); assay: LTEA_HepaRG_ABCB11: Life Technologies and Expression Analysis (LTEA) Assay for ABC Transporter (ABCB11) using HepaRG (AID 2283463)
Summary of the method: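 HepaRG, 48 h exposure, 8-pt half-log CRC top 100 uM, 0.5% DMSO vehicle, duplicates. Readout: TaqMan qRT-PCR of ABCB11 mRNA, housekeeping-normalized (ACTB/GAPDH/POLR2A). Bidirectional fit vs DMSO baseline.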

[11] = read-out: ABC Transporter (ABCC2), ABCC2 (gene 1244); assay: LTEA_HepaRG_ABCC2: Life Technologies and Expression Analysis (LTEA) Assay for ABC Transporter (ABCC2) using HepaRG (AID 2283464)
Summary of the method: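 After plating and 48 h culture, HepaRG medium is replaced with serum-free induction medium and chemicals are added (8 concentrations, max 100 uM, 0.5% DMSO) for 48 h. Total RNA then undergoes qRT-PCR for ABCC2 with housekeeping normalization.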

[12] = read-out: Broad substrate specificity ATP-binding cassette transporter ABCG2 (Homo sapiens) (UniProt Q9UNQ0); assay: LTEA_HepaRG_ABCG2: Life Technologies and Expression Analysis (LTEA) Assay for ABC Transporter (ABCG2) using HepaRG (AID 2283465)
Summary of the method: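 HepaRG, 48 h exposure, 8-pt half-log series from 100 uM, 0.5% DMSO vehicle, duplicates. Readout: ABCG2 transcript by qRT-PCR (Fluidigm array), housekeeping-normalized; bidirectional curve fit relative to DMSO baseline.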

[13] = read-out: ATP-citrate lyase (ACLY), ACLY (gene 47); assay: LTEA_HepaRG_ACLY: Life Technologies and Expression Analysis (LTEA) Assay for ATP-citrate lyase (ACLY) using HepaRG (AID 2283466)
Summary of the method: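 qRT-PCR readout of ACLY transcript after 48 h chemical treatment of HepaRG cells; expression normalized to three housekeeping genes. Eight-point half-log series, highest 100 uM, 0.5% DMSO vehicle. Gain or loss fitted against DMSO baseline.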

[14] = read-out: Peroxisomal acyl-coenzyme A oxidase 1 (ACOX1) gene, ACOX1 (gene 51); assay: LTEA_HepaRG_ACOX1: Life Technologies and Expression Analysis (LTEA) Assay for Peroxisomal acyl-coenzyme A oxidase 1 (ACOX1) gene using HepaRG (AID 2283467)
Summary of the method: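 HepaRG, 48 h chemical exposure, 8-pt half-log series from 100 uM top, 0.5% DMSO vehicle, duplicates. Readout: ACOX1 mRNA by Fluidigm qRT-PCR, housekeeping-normalized; bidirectional fit vs DMSO baseline.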

[15] = read-out: Alkaline Phosphatase, Placental (ALPP) gene, ALPP (gene 250); assay: LTEA_HepaRG_ALPP: Life Technologies and Expression Analysis (LTEA) Assay for Alkaline Phosphatase, Placental (ALPP) gene using HepaRG (AID 2283468);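 on AC50: differentiated human HepaRG liver cells in serum-free induction medium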
Summary of the method: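 Using human liver HepaRG cells, chemicals are tested in duplicate over 48 h at half-log concentrations topping at 100 uM; phenobarbital 1 mM serves as induction control. ALPP mRNA change by qRT-PCR, bidirectional fit against vehicle.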

[16] = read-out: Bcl-2 (BAD) gene, BAD (gene 572); assay: LTEA_HepaRG_BAD: Life Technologies and Expression Analysis (LTEA) Assay for Bcl-2 (BAD) gene using HepaRG (AID 2283469)
Summary of the method: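 HepaRG, 48 h exposure, 8-pt half-log curve from 100 uM in 0.5% DMSO, duplicates. Readout: TaqMan qRT-PCR for BAD mRNA, housekeeping-normalised (ACTB/GAPDH/POLR2A); gain or loss fitted against DMSO baseline.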

[17] = read-out: Bcl-2 (BAX) gene, BAX (gene 581); assay: LTEA_HepaRG_BAX: Life Technologies and Expression Analysis (LTEA) Assay for Bcl-2 (BAX) gene using HepaRG (AID 2283470)
Summary of the method: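 Gene expression measured by Fluidigm qRT-PCR with three housekeeping genes for normalisation. HepaRG cells, plated 48 h beforehand, treated 48 h at up to 100 uM (8-point, half-log) in 0.5% DMSO. Bidirectional fitting versus DMSO.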

[18] = read-out: adenosine kinase (ADK) gene, ADK (gene 132); assay: LTEA_HepaRG_ADK: Life Technologies and Expression Analysis (LTEA) Assay for adenosine kinase (ADK) gene using HepaRG (AID 2283471)
Summary of the method: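 ADK expression quantified by qRT-PCR, normalised to three housekeeping genes, after 48 h exposure of HepaRG cells to eight concentrations (top 100 uM, half-log steps, duplicate, 0.5% DMSO). Up- or down-regulation fitted relative to vehicle.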

[19] = read-out: catalase (CAT), CAT (gene 847); assay: LTEA_HepaRG_CAT: Life Technologies and Expression Analysis (LTEA) Assay for catalase (CAT) using HepaRG (AID 2283452)
Summary of the method: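 HepaRG cells in serum-free induction medium, 0.5% DMSO vehicle, exposed 48 h in duplicate over 8 half-log concentrations from 100 uM. CAT mRNA measured by qRT-PCR, normalized to ACTB, GAPDH, POLR2A; bidirectional fit versus DMSO.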

Measured: AC50

Broad substrate specificity ATP-binding cassette transporter ABCG2 (Homo sapiens), sequence (Q9UNQ0 whole entry, looked up): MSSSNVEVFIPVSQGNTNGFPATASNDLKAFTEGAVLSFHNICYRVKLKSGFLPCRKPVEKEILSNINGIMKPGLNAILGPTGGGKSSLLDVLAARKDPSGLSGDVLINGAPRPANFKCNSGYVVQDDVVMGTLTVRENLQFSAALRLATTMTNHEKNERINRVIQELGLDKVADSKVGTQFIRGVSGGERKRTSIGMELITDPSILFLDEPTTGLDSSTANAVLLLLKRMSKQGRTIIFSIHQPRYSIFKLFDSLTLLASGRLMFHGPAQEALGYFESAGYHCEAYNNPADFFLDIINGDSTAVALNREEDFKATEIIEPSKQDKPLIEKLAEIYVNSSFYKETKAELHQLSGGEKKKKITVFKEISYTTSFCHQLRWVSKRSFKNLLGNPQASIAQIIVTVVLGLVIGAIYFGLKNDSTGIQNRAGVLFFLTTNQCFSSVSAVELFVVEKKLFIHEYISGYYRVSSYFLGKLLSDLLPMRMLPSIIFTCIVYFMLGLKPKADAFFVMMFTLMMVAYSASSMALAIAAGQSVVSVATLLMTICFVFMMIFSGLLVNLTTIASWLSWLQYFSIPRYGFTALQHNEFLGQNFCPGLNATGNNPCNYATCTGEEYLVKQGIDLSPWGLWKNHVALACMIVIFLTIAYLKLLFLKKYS

O=C1CCC(C2CCCCC2)CC1
active: [2] 50 µM
not listed: [19]
inactive: all other assays above

CCOC(=O)O[C@H](C)OC(=O)c1ccc2c(c1)cc(C(=O)NC1CCN(C(C)C)CC1)n2Cc1cc(-c2ccc(Cl)s2)on1
active: [2] 65.2 µM | [15] 16.9 µM
not listed: [8]
inactive: all other assays above

Cc1cc(F)ccc1-c1cc(N2CC[C@@H](O)[C@H]2CO)ncc1N(C)C(=O)C(C)(C)c1cc(C(F)(F)F)cc(C(F)(F)F)c1
active: [19] 11.7 µM | [1] 21.9 µM | [2] 70.6 µM | [3] 75.7 µM | [7] 10.3 µM | [10] 21.8 µM | [11] 70.7 µM | [12] 16.7 µM | [14] 8.09 µM | [15] 16.5 µM | [16] 72.1 µM | [17] 74.8 µM
inactive: [4] | [5] | [6] | [9] | [13] | [18]

O=c1[nH]sc2ccccc12
active: [2] 64.5 µM
not listed: [8]
inactive: all other assays above

CC(C)(O)c1ccc(CNC(=O)c2cccnc2Oc2ccc3nonc3c2)cc1
active: [2] 34.7 µM | [7] 50 µM | [11] 50 µM
not listed: [8]
inactive: all other assays above

CCCOC(=O)c1cc(O)c(O)c(O)c1
active: [2] 10.1 µM | [7] 4.06 µM | [11] 6.03 µM | [12] 4.97 µM
not listed: [1] | [8] | [16] | [17]
inactive: all other assays above

c1ccc(C[n+]2cccc3ccccc32)cc1
inactive: [3] | [7] | [11] | [13] | [16] | [18]
active: [19] 31.1 µM | [1] 32.6 µM | [2] 36.8 µM | [4] 76.1 µM | [5] 63.7 µM | [6] 50 µM | [9] 23.2 µM | [10] 31.3 µM | [12] 3.93 µM | [14] 22.8 µM | [15] 13 µM | [17] 69.4 µM
